G9a block – qHTS Assay for Inhibitors of Histone Lysine Methyltransferase G9a; Histone-lysine N-methyltransferase EHMT2 (Homo sapiens), Q96KQ7; 350,000 tested, 8.8% active; G9a H3K9 monomethylation, AlphaScreen, 2 h; Potency, µM (top dose mostly 102 µM), without a hit: at the top dose activity, negative = inhibition, actives largely listed as inhibitors; AID 504332, 2011; also: % is scaled to controls: 0 for no effect and ±100 for the full control effect; nearly all actives have a fitted effect of over 75% in size
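Quantitative HTS format: methyltransferase activity on a biotin-tagged H3K9 peptide is measured by AlphaScreen, using a rabbit anti-monomethyl-H3K9 antibody with streptavidin donor and anti-IgG acceptor beads. Final levels are 20 nM enzyme, 500 nM peptide, 20 uM SAM; 2 h RT.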
PLK1 PBD inh – qHTS for Inhibitors of PLK1-PDB (polo-like kinase 1 - polo-box domain): Primary Screen | 360,000 tested, 2.8% active | AID 720504, 2013 | Plk1 PBD binding of FITC phosphopeptide, fluorescence polarization | Potency, µM, for the others: max response, negative = inhibition, usual class: inhibitors | Serine/threonine-protein kinase PLK1 (Homo sapiens), P53350; also: series mostly up to about 57 µM; % is scaled to controls: 0 for no effect and ±100 for the full control effect; nearly all actives have a fitted effect of over 65% in size
Target sequence (P53350 whole entry, looked up, the tested form may be a part): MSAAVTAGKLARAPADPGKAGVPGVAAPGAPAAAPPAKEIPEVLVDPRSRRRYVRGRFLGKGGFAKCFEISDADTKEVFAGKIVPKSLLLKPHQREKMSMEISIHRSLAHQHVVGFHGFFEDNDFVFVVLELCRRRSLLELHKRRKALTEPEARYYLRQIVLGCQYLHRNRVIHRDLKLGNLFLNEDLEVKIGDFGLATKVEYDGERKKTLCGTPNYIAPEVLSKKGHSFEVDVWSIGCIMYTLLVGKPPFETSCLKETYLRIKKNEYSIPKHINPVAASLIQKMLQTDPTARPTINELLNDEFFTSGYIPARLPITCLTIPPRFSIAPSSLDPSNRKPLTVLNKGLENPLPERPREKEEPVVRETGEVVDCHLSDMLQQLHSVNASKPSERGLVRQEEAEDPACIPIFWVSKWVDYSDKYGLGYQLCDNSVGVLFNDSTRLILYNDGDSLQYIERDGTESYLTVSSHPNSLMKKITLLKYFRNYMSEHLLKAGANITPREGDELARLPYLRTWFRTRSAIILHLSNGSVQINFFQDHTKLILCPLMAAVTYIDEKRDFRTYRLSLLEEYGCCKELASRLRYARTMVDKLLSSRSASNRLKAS
JMJD2A Tudor inh – qHTS Assay for Inhibitors of JMJD2A-Tudor Domain; Lysine-specific demethylase 4A (Homo sapiens), O75164; AlphaScreen JMJD2A-Tudor / H3K4me3 peptide binding; Potency, µM (top dose mostly 114 µM), for the others: at the highest dose activity change, negative = inhibition, actives largely listed as inhibitors; 390,000 tested, 4.4% active; AID 504339, 2011; also: % is scaled to controls: 0 for no effect and ±100 for the full control effect; nearly all actives have a fitted effect of over 50% in size
Sfp PPTase inh – qHTS Assay for Inhibitors of Bacillus subtilis Sfp phosphopantetheinyl transferase (PPTase); AID 1490, 2009; 310,000 tested, 3.5% active; Potency, µM, without a hit: largest response in the series, negative = inhibition, actives largely listed as inhibitors; Biochemical Sfp PPTase activity, qHTS;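 also: the enzyme is Sfp with the accession as filed and its product quenches rhodamine fluorescence; 0% = enzyme reaction without inhibitor and -100% = no enzyme wells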
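Step 1, compound plus 15 nM Sfp-PPTase, 15 min, room temperature. Step 2, add rhodamine-CoA (5 uM) and BHQ-2-YbbR (12.5 uM). Step 3, read 525/598 nm fluorescence at 0 and 30 min.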
HP1b binding inh – HTS for Inhibitors of HP1-beta Chromodomain Interactions with Methylated Histone Tails. AlphaScreen HP1-beta / biotin-H3K9me3 peptide binding. Potency, µM (highest dose often 114 µM), inactives show at the highest dose activity change, negative = inhibition, usual class: inhibitors. 390,000 tested, 0.56% active. AID 540317, 2011; also: nearly all actives have a fitted effect of over 70% in size
Target sequence (P83916 whole entry, looked up): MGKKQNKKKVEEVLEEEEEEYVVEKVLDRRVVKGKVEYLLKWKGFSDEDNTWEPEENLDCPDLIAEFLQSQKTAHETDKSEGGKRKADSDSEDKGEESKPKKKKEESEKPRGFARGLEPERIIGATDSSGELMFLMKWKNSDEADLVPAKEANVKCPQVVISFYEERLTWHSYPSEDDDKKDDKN
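HP1-beta protein (50 nM final) preincubated 30 min at room temperature with biotinylated H3(1-18)K9me3 peptide (50 nM) in PBS pH 7.4, 0.01% Tween-20, then compound added for 30 min. AlphaScreen streptavidin donor/nickel chelate acceptor beads (10 ug/mL final), 30 min dark, luminescence read.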
BAZ2B block – qHTS Assay for Inhibitors of BAZ2B | AID 504333, 2011 | Potency, µM (doses to about 114 µM), without a hit: top-dose activity change, negative = inhibition, most hits filed as inhibitors | Bromodomain adjacent to zinc finger domain protein 2B (Homo sapiens), Q9UIF8 | 360,000 tested, 4.4% active | AlphaScreen BAZ2B-H3K14Ac peptide displacement; also: % is scaled to controls: 0 for no effect and ±100 for the full control effect; nearly all actives have a fitted effect of over 60% in size
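Complex of BAZ2B and biotin-H3K14Ac (50 nM apiece) forms over 30 min at RT, then faces library compounds up to 110 uM for another 30 min; AlphaScreen beads added, 20 min dark incubation, luminescence read.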
* marks the source's active call; other numbers are inactive results; u = inconclusive; x = not tested or not shown; ! = not confirmed by another sample; [ ] = remark or other dose. An excerpt weighted towards active compounds, which were near 12% of everything screened. Calls follow the shape of the dose curve; as a rule, active = well fitted curve in the direction sought with a large enough effect; inconclusive = small, poorly fitted or top-dose-only effect, or another doubt; inactive = no such curve, though single readings can be large; an effect the other way counts as inactive or inconclusive. Potency is read from the fitted curve at half-maximal effect.

SMILES | G9a block | PLK1 PBD inh | JMJD2A Tudor inh | Sfp PPTase inh | HP1b binding inh | BAZ2B block
CC1(C)[N+]([O-])=C2C(=[N+]([O-])C1(C)C)c1ccccc1/C2=N\O | 50.1µM* | -2.1% | -2.6% | -23.0% | 18.0% | u
CCOC(=O)c1ccc(S(=O)(=O)Nc2cc(S(=O)(=O)N3CCOCC3)ccc2O)cc1 | x | 5.32µM* | u | x | u | x
C=C(C)C(=O)Nc1cccc(C2=NOC3(C2)C[C@@H](C(N)=O)N(C(=O)/C(C)=C/C)C3)c1 (stereo not given in full) | u | u | 3.16µM* | 6.2% | 3.55µM* | 1.78µM*
Cc1ccc(NC(=O)Cn2c(=O)ccc3cc(S(=O)(=O)N4CCCC4)ccc32)cc1N(C)C | 1.6%[59 µM] | x | -0.6% | x | 25.4%[57 µM] | 3.6%
Clc1ccc(Cl)c(-c2nn3c(COc4ccccc4)nnc3s2)c1 | 1.78µM* | 5.32µM* | u | 14.1µM* | u | 5.4%
Cc1sc2nc(CSC(C)C(=O)NC3(C#N)CCCCC3)[nH]c(=O)c2c1C (stereo not given) | 44.7µM* | u | -3.4% | x | 22.4% | -11.0%
CC(=O)Nc1cccc(NC(=O)c2cc(-c3cccnc3)nc3ccc(Br)cc23)c1 | -9.9%[0.501 µM] | -4.3% | -30.3% | -18.5% | -1.9% | -14.1%
Cc1c(Br)c(=O)oc2c(Br)c(O)ccc12 | -46.8% | -2.6% | -8.3% | -2.2% | 7.4% | -3.3%
COC(=O)C1=C(C)NC(C)=C(C(=O)OC)C1C(=O)OCC(=O)c1ccc(Br)cc1 | -26.4%[12.7 µM] | -0.9% | -12.4% | x | 43.4% | 6.8%
O=C(O)c1ccc(N2CC3CC(C2)c2cccc(=O)n2C3)c(NC(=S)Nc2ccc(Br)cc2)c1 (stereo not given) | 31.6µM* | 18.9µM* | -21.3% | 56.2µM* | -22.5% | 2.2%
CCOC(=O)C1CCCN(C(=O)CCn2nnnc2CN2CCOCC2)C1 (stereo not given) | x | -4.7% | -2.9% | 8.0% | 29.2% | 0.5%
COc1ccc(CNC2CCCC2)c(OC)c1OC | 20.2%[12.7 µM] | -4.4% | -4.4% | 0.2% | 16.5% | 13.1%
CC(CNC(=O)c1ccco1)NC(=O)c1ccco1 (stereo not given) | u | 1.2% | -8.9% | 29.1% | -4.7% | 5.0%
Cc1ccc(-c2nnc(Nc3ccc(Br)cc3)c3ccccc23)cc1S(=O)(=O)N1CCN(C)CC1 | -32.2%[59 µM] | x | u | x | 32.1% | u
O=C(NCCSc1ccccc1)c1cccnc1 | u | -18.2% | -10.4% | -9.4% | -2.7% | 5.8%
O=C(CCl)N1CCN(S(=O)(=O)c2ccc3c(c2)CCC3)CC1 | 18.7%[2.33 µM] | -11.9% | -11.3% | x | 38.2% | 4.5%
COc1ccccc1C(=O)NNC(=S)NC(=O)c1cccs1 | 43.2% | x | x | 15.0% | x | -10.1%
O=C(c1cccs1)N1N=C(c2ccccc2)CC1c1ccccc1 (stereo not given) | 2.8%[59 µM] | -0.1% | -8.7% | 39.8µM* | 31.9% | -2.4%
COC(=O)c1cc(CNC(=O)c2sccc2-c2ccccc2)ccc1OC | x | 2.1% | 13.5% | -1.4% | 27.2% | 4.0%
CCOC(=O)C(=O)N1CCC(C(=O)OC)CC1 | 35.5µM* | 0.1% | 4.9% | 10.9% | 8.5% | -37.1%
O=C(O)c1ccccc1C(=O)Nc1ccc(-n2ccc(C(F)(F)F)n2)cc1 | 79.4µM* | -0.5% | -1.4% | 20.3% | 29.6% | -5.2%
COc1ccc(C(CC(=O)NC(C)c2ccc(-c3ccccc3)cc2)NC(C)=O)cc1 (stereo not given) | -1.5% | -7.6% | -12.6% | -12.9% | 23.2% | 1.6%
O=[N+]([O-])C(=C1Nc2ccccc2N1)/C(Cl)=C(/Cl)Br | 7.94µM* | 29.9µM* | 17.8µM* | -19.5% | u | u
CC1Cc2cc(/C(O)=C3/C(=O)C(=O)N(CCCN(C)C)C3c3ccncc3)ccc2O1 (stereo not given) | -5.8%[12.7 µM] | -1.1% | 7.8% | 17.9% | 27.4% | 8.9%
COc1cc(S(=O)(=O)NCCc2ccc3c(c2)OCO3)ccc1-n1cnnn1 | 56.2µM* | -9.3% | -9.2% | 3.5% | 10.7% | -7.0%
SMILES | G9a block | PLK1 PBD inh | JMJD2A Tudor inh | Sfp PPTase inh | HP1b binding inh | BAZ2B block
CN(Cc1ccccc1)C(=O)C1(C)CCN1C(=O)Cc1ccc(Cl)cc1Cl (stereo not given) | x | -17.0% | x | x | x | x
CCc1ccc(C(C)NC(=O)c2ccc(F)cc2)cc1 (stereo not given) | 14.8% | 1.1% | 12.1% | -5.3% | 51.1% | -5.0%
N#CCCn1cc(/C=N/O)c(-c2ccc(-c3ccccc3)cc2)n1 | -8.9%[59 µM] | -8.5% | -8.9% | 0.0% | 13.2% | -0.8%
COc1cccc(N2CCN(C(=O)CCc3c(C)nc4c(c3C)c(=O)n(C)c(=O)n4C)CC2)c1 | -41.6%[59 µM] | x | -8.1% | x | 49.4% | -4.8%
CCOC(=O)c1cnc2c(ccc3ccccc32)c1N | x | -13.7% | -21.3% | 1.7% | 23.1% | 5.7%
Fc1ccccc1-c1ccc(-c2nc3ccc(Cl)cn3c2Nc2ccc(Cl)cc2)o1 | x | x | 44.7µM* | x | u | x
N#C/C(=C\c1cccs1)C(=O)Nc1nccs1 | 10.4%[12.7 µM] | u | 20µM* | 8.4% | -17.5% | 50.1µM*
CC(C)Cn1c(S(=O)(=O)O)nc2ccccc21 | x | -7.9% | -26.1% | 2.9% | 26.9% | -19.7%
COc1ccc(/C=C/C(=O)NCC(=O)N=Nc2c(O)[nH]c3ccc([N+](=O)[O-])cc23)cc1 | u | -15.2% | u | 4.5% | 3.4% | 79.4µM*
Cc1cc(C)n(-c2ccc(C(F)(F)F)cc2[N+](=O)[O-])n1 | -5.6%[59 µM] | 0.1% | 1.0% | 1.5% | 15.3% | -19.6%
O=C1CCCC2CCCCN12 (stereo not given) | 19.9%[186 µM] | x | x | 9.8% | x | x
CCSc1nnc(NC(=O)c2nc(S(=O)(=O)Cc3ccc(F)cc3)ncc2Cl)s1 | x | u | 2.82µM* | -11.6% | 10.0%[57 µM] | u
CNC(=O)c1ccc(NC(=O)CC2SC(N3CCCC3)=NC2=O)cc1 (stereo not given) | 2µM* | -0.8% | 2.9% | x | 40.4% | -13.1%
COc1ccccc1NC(=O)C1=C(C)Nc2nc(-c3ccco3)nn2C1c1ccccc1 (stereo not given) | 7.0%[59 µM] | x | -30.8% | x | 1.3% | -19.6%
CC(/C=N/NC(=S)Nc1cccc(S(=O)(=O)N(C)C)c1)c1ccccc1 (stereo not given) | 8.91µM* | u | 20µM* | 89.1µM* | 13.3% | -6.2%
COc1ccc(C(=O)/C=C/C(=O)N(Cc2ccccc2)C(C(=O)NC2CCCCC2)c2ccncc2)c(O)c1 (stereo not given) | 4.1%[59 µM] | -5.4% | -29.9% | -1.6% | 14.6% | u
CCOc1ccc(-c2c(C)sc3nc[nH]c(=O)c23)cc1 | 9.7% | -2.9% | 89.1µM* | 12.9% | 47.9% | -0.2%
Cc1nnsc1NC(=O)OCC(C)(C)C | 50.1µM* | -0.4% | -8.7% | 5.2% | 17.1% | 5.3%
Cc1ccccc1Nc1c(-c2ccc(N3CCOCC3)cc2)nc2cccc(C)n12 | 14.1µM* | x | 22.4µM* | x | u | u
O=C1NN(c2ccc(Cl)c(Cl)c2)C(=O)/C1=C/c1cccc(OC(=O)c2cccs2)c1 | u | x | x | u | x | 50.1µM*

High-throughput results as filed in PubChem BioAssay.
